Screening results deposited in PubChem by National Center for Advancing Translational Sciences (NCATS).
In the library only some 10% were active in any assay of this set; here they are far more common.
BAZ2B inh: qHTS Assay for Inhibitors of BAZ2B; AlphaScreen BAZ2B-H3K14Ac peptide displacement; Potency, µM (titrated, usually from 114 µM), without a hit: at the top dose activity change, negative = inhibition, actives largely listed as inhibitors; 360,000 compounds, 4.4% hits; also: potency is read from the fitted curve at half-maximal effect; % is scaled to controls: 0 for no effect and ±100 for the full control effect; nearly all actives have a fitted effect of over 60% in size
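AlphaScreen luminescence quantifies BAZ2B engagement of H3K14Ac peptide; the protein and biotinylated peptide are both at 50 nM final, buffer PBS pH 7.4 with 0.01% Tween-20, all steps at room temperature.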
HP1b binding inh: HTS for Inhibitors of HP1-beta Chromodomain Interactions with Methylated Histone Tails. Potency, µM (doses to about 114 µM), without a hit: at the highest dose activity change, negative = inhibition, actives largely listed as inhibitors. Chromobox protein homolog 1 (Homo sapiens), P83916. AID 540317, 2011. AlphaScreen HP1-beta / biotin-H3K9me3 peptide binding. 390,000 compounds, 0.56% hits; also: potency is read from the fitted curve at half-maximal effect; nearly all actives have a fitted effect of over 70% in size
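AlphaScreen: HP1-beta (50 nM) preformed 30 min with biotin-H3(1-18)K9me3 peptide (50 nM) in PBS pH 7.4, 0.01% Tween-20. Compound added for 30 min at RT, then streptavidin donor/nickel chelate acceptor beads (10 ug/mL) for 30 min.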
Six1-Eya2 blk: qHTS Assay for Inhibitors of the Six1/Eya2 Interaction. Homeobox protein SIX1 (Homo sapiens) + Protein phosphatase EYA2 (Homo sapiens), …. AlphaScreen GST-Six1/His-Eya2 binding, biochemical; active compounds read low. activity change, % (no concentration beside the values). 360,000 compounds, 0.56% hits; in the data active = activity change below about -65%; inconclusive = mostly about -30% to -63%; also: % is scaled to controls: 0 for no effect and ±100 for the full control effect
Target sequence (O00167 whole entry, looked up): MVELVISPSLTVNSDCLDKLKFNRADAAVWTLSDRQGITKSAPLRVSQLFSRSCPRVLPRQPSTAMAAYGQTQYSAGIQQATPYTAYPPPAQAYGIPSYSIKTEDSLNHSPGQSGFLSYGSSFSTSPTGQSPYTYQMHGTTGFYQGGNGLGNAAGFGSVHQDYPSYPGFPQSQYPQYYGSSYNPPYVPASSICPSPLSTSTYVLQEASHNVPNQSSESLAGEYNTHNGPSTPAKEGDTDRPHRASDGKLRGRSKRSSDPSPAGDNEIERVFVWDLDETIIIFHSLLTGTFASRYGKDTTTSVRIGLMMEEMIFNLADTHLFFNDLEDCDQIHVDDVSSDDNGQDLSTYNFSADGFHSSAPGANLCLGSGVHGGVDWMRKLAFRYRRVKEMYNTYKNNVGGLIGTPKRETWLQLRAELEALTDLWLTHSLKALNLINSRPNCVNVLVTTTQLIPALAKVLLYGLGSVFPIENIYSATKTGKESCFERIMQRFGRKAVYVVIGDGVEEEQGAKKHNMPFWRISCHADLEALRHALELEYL
Target sequence (Q15475 whole entry, looked up): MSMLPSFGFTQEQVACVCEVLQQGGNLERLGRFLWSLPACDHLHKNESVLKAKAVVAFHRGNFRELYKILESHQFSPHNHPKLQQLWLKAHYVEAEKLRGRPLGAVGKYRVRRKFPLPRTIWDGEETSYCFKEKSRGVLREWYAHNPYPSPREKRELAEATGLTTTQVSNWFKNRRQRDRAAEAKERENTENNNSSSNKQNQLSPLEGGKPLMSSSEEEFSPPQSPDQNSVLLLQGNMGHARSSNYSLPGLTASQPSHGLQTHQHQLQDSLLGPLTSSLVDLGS
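Six1/Eya2 binding was read as AlphaScreen signal after compounds were pinned into GST-Six1 plus His-tagged Eya2 (5X stock 250/500 nM) in pH 8.0 Tris/NaCl/TCEP buffer, beads added, then incubated 1 h, 37 C, dark.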
JMJD2A Tudor: qHTS Assay for Inhibitors of JMJD2A-Tudor Domain; AID 504339, 2011; AlphaScreen JMJD2A-Tudor / H3K4me3 peptide binding; 390,000 compounds, 4.4% hits; Potency, µM (doses to about 114 µM), for the others: at the top dose activity change, negative = inhibition, usual class: inhibitors; also: potency is read from the fitted curve at half-maximal effect; % is scaled to controls: 0 for no effect and ±100 for the full control effect; nearly all actives have a fitted effect of over 50% in size
G9a block: qHTS Assay for Inhibitors of Histone Lysine Methyltransferase G9a; Potency, µM (series often up to 102 µM), for inactives: top-dose activity, negative = inhibition, hits mostly inhibitors; 350,000 compounds, 8.8% hits; Histone-lysine N-methyltransferase EHMT2 (Homo sapiens), Q96KQ7; AID 504332, 2011; G9a H3K9 monomethylation, AlphaScreen, 2 h; also: potency is read from the fitted curve at half-maximal effect; % is scaled to controls: 0 for no effect and ±100 for the full control effect; nearly all actives have a fitted effect of over 75% in size
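Using a bead-based AlphaScreen, monomethylated H3K9 product from 2 h room-temperature reactions (G9a 20 nM, peptide 500 nM, SAM 20 uM) was detected with 0.5 ug/mL rabbit anti-H3K9me1 antibody.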
CtBP-E1A inh: qHTS Assay for Inhibitors of the CtBP/E1A Interaction; CtBP / adenovirus E1A interaction (AlphaScreen); AlphaScreen GST-E1A/His-CtBP binding, 1536-well; active compounds read low; activity change, % (no concentration beside the values); 340,000 compounds, 0.49% hits; in the data active = activity change below about -65%; inconclusive = mostly about -30% to -63%; also: % is scaled to controls: 0 for no effect and ±100 for the full control effect
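Steps: dispense buffer (Tris pH 8.0, NaCl 300 mM, TCEP 1 mM, BSA, Tween 20); add 5X protein mix (GST-E1A, His-CtBP, 125 nM each); pin 23 nL compound; 2 h at 37 °C, dark; add 5X beads (50 ug/mL); 1 h; read.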
* = called active by the depositor; u = inconclusive; x = no result given; ! = not active in a repeat; [ ] = another dose, or the depositor's remark. Unless noted, calls follow the shape of the dose curve; as a rule, active = well fitted inhibition curve with a large enough effect; inconclusive = small, poorly fitted or top-dose-only effect; inactive = no such curve, though single readings can be large or run the other way.

SMILES	BAZ2B inh	HP1b binding inh	Six1-Eya2 blk	JMJD2A Tudor	G9a block	CtBP-E1A inh
COc1cc(CN2CCSCC2)c([N+](=O)[O-])cc1OC	u	u	-2	2.2µM*	x	7
Cc1ccc(C(=O)O)cc1-c1ccc(/C=C2\SC(=O)N(CC(=O)Nc3ccccc3)C2=O)o1	22µM*	u	1	35µM*	7.1µM*	-1
COC(=O)C1=CC(C(=O)c2cccs2)=NN(c2ccc(OC)cc2)C1C(=O)OC (stereo not given)	8.9µM*	u	u	25µM*	13µM*	u
CN(C)CCN(C(=O)c1cccc(Cl)c1)c1nc2c(Cl)cccc2s1	2%	-11%	1	u	45µM*	-8
COCCn1nnnc1C(c1ccc(OC)c(OC)c1)N1CCc2ccccc21 (stereo not given)	-39%	0%	-7	-35%	u	-7
Cc1ccnc(N/N=C/c2ccco2)n1	4%	22%	-2	u	-4%	2
COc1ccccc1CNC(=O)c1ccc2c(c1)N(Cc1cc(C)ccc1C)C(=O)c1ccccc1S2	1%	-4%	x	-17%	-6%[59 µM]	x
C#CCOCCOCCOCCNc1nc(N2CCOCC2)nc(N2CCN(C(=O)[C@H](Cc3cc4ccccc4[nH]3)n3cc([C@@H](N)C(C)CC)nn3)CC2)n1 (stereo not given in full)	u	21%	-5	u	u	-2
OC(c1cccc(Cl)c1)c1nc(/C=C/c2ccccc2)cs1 (stereo not given)	x	x	-2	x	x	4
CCN(CC)CCn1c(=S)[nH]c2ccc(Cl)cc2c1=O	-28%	19%	-10	-27%	32µM*	2
CCc1cc2c(=O)n(CCCOC)c(SCC(=O)Nc3oc(C)c4c(C)n[nH]c(=O)c34)nc2s1	5%	30%	-2	-10%	56µM*	0
O=C1NN=C(CSc2n[nH]c(=S)s2)CS1	79µM*	-35%	-6	18µM*	2.5µM*	x
O=C(CCCn1c(SCC(=O)c2ccc(O)c(O)c2)nc2ccccc2c1=O)NCC1CCCO1 (stereo not given)	u	-11%	-8	32µM*	35µM*	-7
COCCN1C=C2C(=O)C(C)(OC(=O)CCC(=O)OC)C(=O)C(Br)=C2C=C1c1ccc(OC)cc1 (stereo not given)	x	-8%	-7	u	x	-11
Cc1ncc(N=Nc2ccccc2)c(-c2ccccc2)n1	14µM*	32µM*	u	40µM*	u	u
Cc1ccccc1OCC(=O)NCC(=O)OCC(=O)c1ccc(Br)cc1	x	13%[57 µM]	x	-12%[57.1 µM]	x	x
COc1cccc2[nH]c(C(=O)NC(C)c3ccccc3)cc12 (stereo not given)	-6%	15%	-1	-25%	14%	x
Cc1cccc(CS(=O)(=O)CC2Nc3ccc(C(=O)NCc4ccccc4)cc3NC2=O)c1 (stereo not given)	3%[57.1 µM]	-13%	x	-10%	u	x
CC(C)C(=O)N/N=C/c1ccc(OCc2ccccc2)cc1	3%	14%	3	-13%[57.1 µM]	-5%	7
CCOc1ccc(N(CC(=O)N2CCCCCC2)S(=O)(=O)c2ccc(C)cc2)cc1	-27%	41%	6	-2%	x	3
CCN(CC)c1ccc(C(=C2C=CC(=[N+](CC)CC)C=C2)c2ccc(N(CC)CC)cc2)cc1	x	2.8µM*	-78*	1.3µM*	x	-90*
O=C(Nc1ccncc1)C1C(=O)c2ccccc2N(Cc2ccccc2)C1=O (stereo not given)	x	0%	x	-23%	x	x
O=C(O)c1cccc2cccc(-c3c4ccc(=O)c(O)c-4oc4c(O)c(O)ccc34)c12	x	u	-76*	0.79µM*	x	0
CC(=O)Nc1ccccc1-c1nc2ccccc2nc1OCC(=O)c1ccc2ccccc2c1	2%	-3%	-6	-21%	4%[59 µM]	1
CN(Cc1ccccc1)C(=O)COC(=O)COc1ccc(C#N)cc1	3%	53%	-2	-20%	31%	8
SMILES	BAZ2B inh	HP1b binding inh	Six1-Eya2 blk	JMJD2A Tudor	G9a block	CtBP-E1A inh
Cc1cc(C=C2C(=O)c3ccccc3C2=O)c(C)n1C	-24%	-3%	0	-31%	40µM*	-2
CCC(=O)N1CCc2cc(Br)cc(S(=O)(=O)CCC(=O)N(C)c3cccc(C)c3)c21	45µM*	u	x	50µM*	-3%[12.7 µM]	x
COC(=O)c1ccc2nc(C3CCCCC3)c(Cc3ccc(OC)cc3C)n2c1	x	x	0	x	x	0
COc1ccc(Cn2c(=S)[nH]c3ccccc32)cc1	-30%	33%	1	-23%	1.8µM*	1
O=c1nccc(Nc2ccccc2)[nH]1	-3%	33%	4	-12%	11%[12.7 µM]	x
COc1cc(-c2nnc(SCC(=O)N3c4ccccc4Sc4ccccc43)o2)cc(OC)c1OC	-1%	14%	-16	-24%	21%[59 µM]	-1
S=C(NCCc1c[nH]c2ccccc12)NC1CCCCC1	u	u	-6	35µM*	22%[59 µM]	-6
O=C(CN1CC[n+]2c(-c3cccs3)csc21)c1ccc(-c2ccccc2)cc1	-28%	15%	-19	-24%	x	3
CCN(CC)Cc1cc(C(C)(C)C)cc(N2CCOCC2)c1O	x	u	3	u	x	-6
CCN(CC)CCOc1ccccc1OC	-35%	u	0	1.3µM*	22µM*!	12
O=C(Nc1ccc(Br)cc1)c1cccnc1N1CCCCC1	6%	69%	6	32%	u	18
CC(=O)Nc1ccccc1-c1nn[nH]n1	u	34%	0	-6%	u	0
C/C(=N\NC(N)=S)c1ccc2c(c1)OCCO2	-3%	9%	-6	-15%	x	0
O=C(/C=C/c1ccco1)Oc1cccc2cccnc12	45µM*	7%	-79*	u	x	0
CC(=O)c1sc2nc(-c3cccs3)ccc2c1N	2%	-3%	5	25µM*	1.6µM*	2
Cc1ccc(Cl)cc1-c1ccc(C=Nc2ccc(N3CCOCC3)cc2)o1	28µM*	u	-28	35µM*	u	-9
COC(=O)c1scc(-c2ccc(C)cc2)c1S(=O)(=O)N1CCN(c2ccccc2)CC1	u	-6%	x	-29%	-42%[59 µM]	x
C/C=C/c1ccc(OCCCCN(C)Cc2ccccc2)c(OC)c1	50µM*	u	-5	18µM*	u	x
COCC1CCCN(C(=O)c2ccc(OC3CCN(Cc4ccccn4)CC3)cc2)C1 (stereo not given)	-16%	17%	7	28µM*	9%	-23
